Among the data in PubChem BioAssay (NCI) are growth values, retold here.

Compounds without any hit were thinned out: in the full panel of roughly 83,000, 20% have a hit.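 Percent growth is the endpoint: 0 to 100 indicates growth inhibition (40 means 60% inhibition), 0 means no net growth, and negative values indicate cell death.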 Calls of active or inactive are those of the source. How the source made its calls: active means growth percent below 10; inactive means the rest.

In this experiment the test system is U251 CNS. Kind of experiment: NCI-60 one-dose screen, 48 h (100 = growth as untreated, 0 = no growth, -100 = all killed). The conditions noted are these: 10 µM unless noted.
Regarding `Cn1cc(-c2csc(-c3ccc(Cl)cc3)n2)c2cccnc21`, the growth is 4.92% [100 µM] (active).

For the compound `COc1cc(-c2nc(SCCC(C)C)nc(Nc3ccccc3Cl)c2C#N)cc(OC)c1OC`, the growth is 106% (inactive).

On to `CCn1c(=S)[nH]c2c(=O)n(C)c(=O)n(C)c21`, for which the growth was 95.9% (inactive).

On to `c1ccc(CNc2c3ccccc3nc3ccccc23)cc1`, for which the growth was 38.5% (inactive). On to `COCCn1c(-c2csc(-c3cn(C)c4ccc(OC)cc34)n2)cc2cccnc21`, for which the growth is 48.4% (inactive). The result for `CCOC(=O)CSc1ncnc2c1c(-c1ccccc1)c(-c1ccccc1)n2-c1ccc(C)cc1` reads 49.1% (inactive); that for `COc1cc2oc(-c3cccc(NC(=O)c4cccc(Br)c4)c3)cc(=O)c2c(OC)c1OC`, 53.9% (inactive). Consider `Cc1ccc(Cl)cc1Nc1nc(C(F)(F)F)ccc1C(=O)N/N=C/c1cccnc1`, for which the growth is 2.89% (active). Then `Cn1c(=O)c2c(nc(NC3=NS(=O)(=O)c4ccccc43)n2CC(=O)N2CCc3ccccc32)n(C)c1=O`, with 101% (inactive); and `Cc1cccc(Cl)c1NC(=O)c1ccc2nc(NC(=O)NCCN(C)C)sc2c1`, with 80.4% (inactive). Then `CCOC(=O)c1c(C)nc2c(c1N)CC(=O)N2Cc1cc(F)cc(Cl)c1`, with 90.8% (inactive); and `COC(C(=O)[C@@H](O)[C@@H](C)O)[C@@H]1Cc2cc3cc(O[C@H]4C[C@@H](O[C@H]5C[C@@H](O)[C@H](O)C(C)O5)[C@H](O)C(C)O4)cc(O)c3c(O)c2C(=O)[C@H]1O[C@H]1C[C@@H](O[C@H]2C[C@@H](O[C@H]3C[C@@H](OC)[C@H](O)C(C)O3)[C@@H](O)C(C)O2)[C@H](O)C(C)O1` (stereo partly drawn), with 26.5% (inactive); and `CN([O-])c1nc(N(C)[O-])nc(N2CCOCC2)n1.CN([O-])c1nc(N(C)[OH2+])nc(N2CCOCC2)n1.[Fe+3]`, with 38.7% [100 µM] (inactive).

Turning to `CCOP(=O)(OCC)c1nc(-c2ccccc2)oc1NCc1cccnc1`, the growth was 107% (inactive). Then `CCn1c(SCC(=O)c2ccc(Br)cc2)nnc1-c1ccncc1`, with 99.6% (inactive); and `CCCCNc1ccc(C#N)c(OCCN(CC)CC)c1`, with 103% (inactive). The result for `N#Cc1c(-c2ccc(Cl)cc2)nc(NN=Cc2cccc(O)c2)nc1N1CCOCC1` reads 61.6% (inactive).

In the case of `CS(=O)(=O)Nc1cc(-c2ccc3ncnc(Nc4c(Cl)ccc5c4OCO5)c3c2)cnc1Cl`, the growth was -30.4% (active). The result for `Fc1cccc(CNc2c3ccccc3nc3ccccc23)c1F` reads 65.6% (inactive); that for `COC(=O)CNC(=O)[C@H](Cc1ccccc1)NCc1ccncc1`, 92.3% (inactive); that for `O=C(NCCCN1CCOCC1)c1cccc(N2C(=O)/C(=C/c3ccc(F)cc3)SC2=S)c1`, 100% (inactive).

With `O=[N+]([O-])/C(=C/C=C/c1ccccc1)c1ccccc1`, the growth is 37.2% (inactive). Then `Cn1cc(-c2csc(-c3c[nH]c4ccc(Br)cc34)n2)c2cnccc21`, with -85.8% (active); and `C=C(C)[C@@H]1CC[C@]2(C(=O)N3CCN(C)CC3)CC[C@]3(C)[C@H](CC[C@@H]4[C@@]5(C)CC(=C/c6ccncc6)/C(=N/O)C(C)(C)[C@@H]5CC[C@]43C)[C@@H]12`, with 70.2% (inactive); and `COc1cc(N2C(=O)[C@H](O)C2c2ccc(SC)cc2)cc(OC)c1OC` (stereo partly drawn), with 14.4% (inactive).

With `CCCCC(=O)c1ccco1`, the growth was 102% (inactive). The result for `C=C(C)[C@@H]1CC[C@]2(C)[C@H](CC=C3[C@@H]4[C@H](C)[C@@H](C)CC[C@]4(CO)CC[C@]32C)[C@@]1(C)CCCN` reads -74.3% (active); that for `COc1ccc2[nH]cc(-c3nc(-c4c[nH]c5ccncc45)cs3)c2c1`, -49.4% (active); that for `Oc1ccc(CN2CCC(N3CCCCC3)CC2)c2cccnc12`, 17.6% (inactive).

As to `CC(C)(C)c1cc(-c2nc3ccc(N4CCN(S(C)(=O)=O)CC4)cc3[nH]2)cc(C(C)(C)C)c1O`, the growth was 90.2% (inactive). Then `COc1ccc2c(c1)c(-c1noc(C(=O)c3cn(C)c4ccc(Br)cc34)n1)cn2C`, with 101% (inactive); and `C[C@H](NC(=O)[C@@H](C)N)[C@H](Oc1ccc2c(cnn2-c2ccc(F)cc2)c1)c1ccc2c(c1)OCCO2`, with 34.7% (inactive); and `C=C(C)[C@@H]1CC[C@]2(C(=O)O)CC[C@]3(C)[C@H](CC[C@@H]4[C@@]5(C)C[C@@H](Cc6cn(CCO[C@@H]7O[C@H](COC(C)=O)[C@H](OC(C)=O)[C@H](OC(C)=O)[C@H]7OC(C)=O)nn6)[C@H](O)C(C)(C)[C@@H]5CC[C@]43C)[C@@H]12`, with 57.4% (inactive).
